Reference: the supplement of paper PMC12494721
Counter-ions that a name gives are not always drawn.

How the values were obtained:
Conditions in all cases: incubation time: 27 h, anaerobic, 37 °C;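 for the amine columns active = adjusted P below 0.05 in both replicates with a change the same way and a mean fold change under 0.8 or over 1.25; inactive = the rest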
[1] = test system: Clostridium sporogenes DSM 1664; test: growth (OD595) fold change vs plate DMSO controls (fold change (ratio)); higher = more growth
Procedure, shortened: (§1)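 Anaerobic mGAM cultures in 96-well plates were grown for 27 h at 37 °C, and absorbance was then read at 595 nm. After blank and compound background correction with 20 µM compound solutions in water, a calibration factor of 5 gave OD. Growth is the fold change relative to the median of each plate's DMSO controls. Values are means of 2 biological replicates, with fold changes above 1.5 set to NA.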

Escherichia coli IAI1 [2] = test: as above
Procedure, shortened: as §1

[3] = test system: Klebsiella aerogenes DSM 30053; test: as above
Procedure, shortened: as §1

[4] = test system: Ruminococcus gnavus DSM 108212; test: as above
Procedure, shortened: as §1

[5] = test system: Klebsiella aerogenes DSM 30053; test: fold change of Histamine concentration vs plate DMSO controls (fold change (ratio)); higher = more amine produced, active = hit call of the paper (significant change in both replicates, either direction)
Procedure, shortened: (§2)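 In 80 µL wells, cultures of four gut bacterial strains in mGAM started at OD 0.1 before a 1:1 dilution and grew anaerobically at 37 °C for 27 h. Compounds were added to 20 µM final, except sweeteners at 50 µM final. After extraction of whole cultures with cold acetonitrile/methanol plus 0.1% formic acid and centrifugation, amines were measured by LC–triple-quadrupole MS in dynamic MRM mode against external calibration curves, with within-batch drift correction. Values give fold change over DMSO controls on the same plate, averaged across 2 biological replicates.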

[6] = test system: Clostridium sporogenes DSM 1664; test: fold change of Tryptamine concentration vs plate DMSO controls (fold change (ratio)); higher = more amine produced, active = hit call of the paper (significant change in both replicates, either direction)
Procedure, shortened: as §2

[7] = test system: Ruminococcus gnavus DSM 108212; test: as above
Procedure, shortened: as §2

Escherichia coli IAI1 [8] = test: fold change of Putrescine concentration vs plate DMSO controls (fold change (ratio)); higher = more amine produced, active = hit call of the paper (significant change in both replicates, either direction)
Procedure, shortened: as §2

[9] = test system: Klebsiella aerogenes DSM 30053; test: as above
Procedure, shortened: as §2

Escherichia coli IAI1 [10] = test: fold change of Cadaverine concentration vs plate DMSO controls (fold change (ratio)); higher = more amine produced, active = hit call of the paper (significant change in both replicates, either direction)
Procedure, shortened: as §2

[11] = test system: Klebsiella aerogenes DSM 30053; test: as above
Procedure, shortened: as §2

[12] = test system: Ruminococcus gnavus DSM 108212; test: fold change of 2-Phenylethylamine concentration vs plate DMSO controls (fold change (ratio)); higher = more amine produced, active = hit call of the paper (significant change in both replicates, either direction)
Procedure, shortened: as §2

Row | SMILES | growth [1] | growth (Escherichia coli IAI1 [2]) | growth [3] | growth [4] | fold change of Histamine concentration [5] | fold change of Tryptamine concentration [6] | fold change of Tryptamine concentration [7] | fold change of Putrescine concentration (Escherichia coli IAI1 [8]) | fold change of Putrescine concentration [9] | fold change of Cadaverine concentration (Escherichia coli IAI1 [10]) | fold change of Cadaverine concentration [11] | fold change of 2-Phenylethylamine concentration [12]
1 | O=S(=O)(O)c1cc(O)ccc1O [Ethamsylate diethylammonium salt] (20 µM) | 0.89 | 0.975 | 0.98 | 0.997 | 1.07 (inactive) | 0.982 (inactive) | 1.05 (inactive) | 0.989 (inactive) | 1.02 (inactive) | 1.02 (inactive) | 0.99 (inactive) | 1.09 (inactive)
2 | CC1(C)[C@@H](O[C@H]2O[C@H](C(=O)O)[C@@H](O)[C@H](O)[C@H]2O[C@@H]2O[C@H](C(=O)O)[C@@H](O)[C@H](O)[C@H]2O)CC[C@]2(C)[C@H]3C(=O)C=C4[C@@H]5C[C@@](C)(C(=O)O)CC[C@]5(C)CC[C@@]4(C)[C@]3(C)CC[C@@H]12 [Glycyrrhizic acid] (50 µM) | 0.971 | 0.995 | 1.07 | 1.07 | 0.865 (inactive) | 0.966 (inactive) | 1.05 (inactive) | 1.02 (inactive) | 0.992 (inactive) | 1.05 (inactive) | 1.03 (inactive) | 1.1 (inactive)
3 | Cc1c(Nc2ncccc2C(=O)O)cccc1C(F)(F)F [Flunixin meglumine] (20 µM) | 0.944 | 1.04 | 1.05 | 1.15 | 0.909 (inactive) | 1.03 (inactive) | 0.992 (inactive) | 1.07 (inactive) | 0.959 (inactive) | 1.01 (inactive) | 1 (inactive) | 1.02 (inactive)
4 | C[C@H](N[C@@H](CCc1ccccc1)C(=O)O)C(=O)N1CCC[C@H]1C(=O)O [Enalaprilat dihydrate] (20 µM) | 0.89 | 0.971 | 0.996 | 1.16 | 1.04 (inactive) | 0.967 (inactive) | 1.04 (inactive) | 1 (inactive) | 1.01 (inactive) | 1.08 (inactive) | 0.991 (inactive) | 1.04 (inactive)
5 | NS(=O)(=O)Cc1noc2ccccc12 [Zonisamide] (20 µM) | 0.883 | 1.01 | 0.994 | 1.01 | 1.02 (inactive) | 1.07 (inactive) | 0.863 (inactive) | 1.07 (inactive) | 1.01 (inactive) | 1.05 (inactive) | 1 (inactive) | 0.806 (inactive)
6 | CC1CCc2cc(F)cc3c(=O)c(C(=O)O)cn1c23 (stereo unspecified) [Flumequine] (20 µM) | 0.015 | 0.0532 | 0.404 | 0.706 | 0.301 (active) | 0.0425 (active) | 0.989 (inactive) | 0.679 (active) | 1.13 (inactive) | 0.209 (active) | 0.975 (inactive) | 0.952 (inactive)
7 | CCCCOc1ccc(OCCCN2CCOCC2)cc1 [Pramoxine hydrochloride] (20 µM) | 1.11 | 0.971 | 1.17 | 0.899 | 0.904 (inactive) | 1.06 (inactive) | 1.01 (inactive) | 0.96 (inactive) | 0.976 (inactive) | 0.97 (inactive) | 1.02 (inactive) | 1.07 (inactive)
8 | C[C@@H]1C[C@H]2[C@@H]3C[C@H](F)C4=CC(=O)C=C[C@]4(C)[C@@]3(F)[C@@H](O)C[C@]2(C)[C@@]1(O)C(=O)CO [Flumethasone] (20 µM) | 1.02 | 1 | 1.01 | 1.2 | 0.997 (inactive) | 0.979 (inactive) | 1.01 (inactive) | 0.991 (inactive) | 0.989 (inactive) | 1.04 (inactive) | 0.991 (inactive) | 0.972 (inactive)
9 | CC(=O)Nc1c(I)c(C(=O)N[C@H]2C(O)O[C@H](CO)[C@@H](O)[C@@H]2O)c(I)c(N(C)C(C)=O)c1I (stereo partly specified) [Metrizamide] (20 µM) | 1.03 | 1.22 | 1.04 | 0.799 | 0.994 (inactive) | 1.05 (inactive) | 1.06 (inactive) | 1.22 (inactive) | 0.994 (inactive) | 0.971 (inactive) | 1 (inactive) | 1.08 (inactive)
10 | CCCNC(C)(C)C(=O)Nc1ccccc1C [Quatacaine] (20 µM) | 1.01 | 0.991 | 0.979 | 0.952 | 1.01 (inactive) | 1.01 (inactive) | 1.05 (inactive) | 0.994 (inactive) | 1 (inactive) | 0.951 (inactive) | 0.997 (inactive) | 1.04 (inactive)
11 | CCOC(=O)Nc1ccc(NCc2ccc(F)cc2)nc1N [Flupirtine] (20 µM) | 1.18 | 0.973 | 1.04 | 0.999 | 0.95 (inactive) | 0.95 (inactive) | 1.01 (inactive) | 1.03 (inactive) | 0.993 (inactive) | 1.01 (inactive) | 0.999 (inactive) | 1.03 (inactive)
12 | CO[C@H]1/C=C/O[C@@]2(C)Oc3c(C)c(O)c4c(O)c(c(/C=N/N5CCN(C)CC5)c(O)c4c3C2=O)NC(=O)/C(C)=C\C=C\[C@H](C)[C@H](O)[C@@H](C)[C@@H](O)[C@@H](C)[C@H](OC(C)=O)[C@@H]1C [Rifampicin] (20 µM) | 0.000637 | 0.224 | 0.627 | 0.187 | 0.732 (inactive) | 0.0227 (active) | 0.145 (active) | 0.718 (active) | 0.768 (inactive) | 1.14 (inactive) | 1.06 (inactive) | 0.131 (active)
13 | CCN(CCO)CCCC(C)Nc1ccnc2cc(Cl)ccc12 (stereo unspecified) [Hydroxychloroquine sulfate] (20 µM) | 1.08 | 0.955 | 0.95 | 0.855 | 1.09 (inactive) | 0.967 (inactive) | 0.991 (inactive) | 0.915 (inactive) | 1.04 (inactive) | 0.999 (inactive) | 0.982 (inactive) | 1.02 (inactive)
14 | CCN(CC)C(=O)N1CCN(C)CC1 [Diethylcarbamazine citrate] (20 µM) | 1.12 | 0.975 | 1.04 | 0.977 | 0.954 (inactive) | 1.03 (inactive) | 0.976 (inactive) | 0.988 (inactive) | 0.985 (inactive) | 1.02 (inactive) | 1 (inactive) | 0.905 (inactive)
15 | CC(C)(CO)[C@@H](O)C(=O)NCCC(=O)NCCSSCCNC(=O)CCNC(=O)[C@H](O)C(C)(C)CO [D-Pantethine] (20 µM) | 1.09 | 0.976 | 1.02 | 0.955 | 0.976 (inactive) | 1.03 (inactive) | 0.986 (inactive) | 1 (inactive) | 1.03 (inactive) | 1.03 (inactive) | 1 (inactive) | 1.02 (inactive)
16 | CCN(CC)CCOC(=O)c1ccc(N)cc1 [Procaine hydrochloride] (20 µM) | 0.834 | 1.24 | 1.08 | 1.23 | 0.974 (inactive) | 1.04 (inactive) | 1.04 (inactive) | 1.16 (inactive) | 1.03 (inactive) | 0.979 (inactive) | 1.01 (inactive) | 0.992 (inactive)
17 | CS(=O)(=O)OCCCCOS(C)(=O)=O [Busulfan] (20 µM) | 0.951 | 1.07 | 0.991 | 1.09 | 0.992 (inactive) | 1.04 (inactive) | 1.11 (inactive) | 1.08 (inactive) | 0.962 (inactive) | 1.04 (inactive) | 1.04 (inactive) | 1.09 (inactive)
18 | CN1CCN(CCCN2c3ccccc3Sc3ccc(S(=O)(=O)N(C)C)cc32)CC1 [Thioproperazine dimesylate] (20 µM) | 0.886 | 0.986 | 1.12 | 1.15 | 0.898 (inactive) | 1.03 (inactive) | 0.963 (inactive) | 0.969 (inactive) | 0.976 (inactive) | 0.99 (inactive) | 1.01 (inactive) | 1.06 (inactive)
19 | Cc1[nH]cnc1CN1CCc2c(c3ccccc3n2C)C1=O [Alosetron hydrochloride] (20 µM) | 1.17 | 0.97 | 1.02 | 1.13 | 0.979 (inactive) | 1.04 (inactive) | 0.996 (inactive) | 0.971 (inactive) | 1.02 (inactive) | 0.945 (inactive) | 1.01 (inactive) | 0.975 (inactive)
20 | Cc1cccc(C)c1OCC(=O)N[C@@H](Cc1ccccc1)[C@@H](O)C[C@H](Cc1ccccc1)NC(=O)[C@H](C(C)C)N1CCCNC1=O [Lopinavir] (20 µM) | 1.12 | 1.01 | 1.19 | 1.31 | 0.963 (inactive) | 0.892 (inactive) | 0.986 (inactive) | 0.989 (inactive) | 1.04 (inactive) | 1.02 (inactive) | 1.02 (inactive) | 0.997 (inactive)
21 | Oc1ccccc1O [Catechol] (20 µM) | 1.11 | 1.01 | 0.966 | 0.98 | 1 (inactive) | 0.972 (inactive) | 0.979 (inactive) | 1.02 (inactive) | 1.01 (inactive) | 1.16 (inactive) | 0.978 (inactive) | 0.971 (inactive)
22 | COC(=O)C1=C(C#N)NC(C)=C(C(=O)OC(C)C)C1c1cccc([N+](=O)[O-])c1 (stereo unspecified) [Nilvadipine] (20 µM) | 1.01 | 1.18 | 0.953 | 0.932 | 0.971 (inactive) | 1.1 (inactive) | 1.24 (inactive) | 1.15 (inactive) | 0.936 (inactive) | 1.03 (inactive) | 1.02 (inactive) | 1.44 (active)
23 | CCCCCN(C)CCC(O)(P(=O)(O)O)P(=O)(O)O [Ibandronate sodium] (20 µM) | 1.07 | 0.989 | 0.973 | 0.926 | 1.04 (inactive) | 1.05 (inactive) | 0.934 (inactive) | 1 (inactive) | 1.01 (inactive) | 1.03 (inactive) | 0.994 (inactive) | 0.958 (inactive)
